Test results published in the supplement of paper PMC10849652.
About 7,900 targets were measured; listed, in parts, are those with a hit and a random draw of the rest. About 0.6% of all pairs of compound and target were hits. Values without a mark were called inactive.

Assays:
Assay in all cases: log2 fold change, soluble protein after heating vs DMSO (PISA); higher = thermal stabilisation; K562 cells, 10 uM, 30 min; active = over 0.2 and 3.5 SD of the protein, either way, in both replicates (recomputed)
[1] = compound: CC[C@@H]1C(=O)N(C)c2cnc(Nc3ccc(C(=O)NC4CCN(C)CC4)cc3OC)nc2N1C1CCCC1
Method in brief: (§1)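 K562 cells at 2×10^6 cells/mL were exposed to 10 μM compound for 30 min, then aliquots were heated for 3 min across 48°C-58°C, pooled, and extracted in PBS containing 0.5% NP-40 at 4°C. The supernatant after 21,000xg for 90 min was taken as soluble protein and measured by TMTpro 16plex LC-MS/MS with channel sums equalised. Thermal stability is reported relative to control samples, with values from duplicates. Fold changes are given on a log2 scale.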

[2] = compound: CC[C@@H]1C(=O)N(C)c2cnc(Nc3ccc(C(=O)N[C@H]4CC[C@H](N5CCN(CC6CC6)CC5)CC4)cc3OC)nc2N1C(C)C [volasertib]
Method in brief: as §1

[3] = compound: CC[C@H](C)N1C=C(C2=C(C=C(C=C21)C3=CN=C(C=C3)N4CCNCC4)C(=O)NCC5=C(C=C(NC5=O)C)C)C
Method in brief: as §1

[4] = compound: CC[C@H](C)[C@@H](C(=O)N[C@@H]([C@@H](C)O)C(=O)N[C@@H](CC(C)C)C(=O)[C@]1(CO1)C)NC(=O)[C@H]([C@@H](C)CC)N(C)C(=O)C [epoxomicin]
Method in brief: as §1

[5] = compound: CCn1c(C(=O)N(C2CC2)C2CC2)cc2c3c(ncn3C)c(Nc3cc(C)n(C)n3)nc21
Method in brief: as §1

[6] = compound: CCn1cc(-c2ccnc3[nH]c(-c4cccc(CN(C)C)c4)cc23)c(-c2ccc(NC(=O)N(C)C)cc2)n1
Method in brief: as §1

[7] = compound: CN(C)CC(=O)Nc1ccc2[nH]c(=O)c3ccccc3c2c1
Method in brief: as §1

[8] = compound: CN(CCOC1=CC=C(C=C1)C[C@H]2C(=O)NC(=O)S2)C3=CC=CC=N3 (racemic) [rosiglitazone]
Method in brief: as §1

[9] = compound: CN1C2=C(C3=C1C(=O)N(N=C3)CC4=CC(=CC=C4)N)SC(=C2)S(=O)C
Method in brief: as §1

[10] = compound: CN1CCC(CNc2ccc3ncc(-c4cccc(OC(F)(F)F)c4)n3n2)CC1
Method in brief: as §1

[11] = compound: CN1CCN(CCOc2cc(OC3CCOCC3)c3c(Nc4c(Cl)ccc5c4OCO5)ncnc3c2)CC1 [saracatinib]
Method in brief: as §1

[12] = compound: CN1CCN(c2nc(C3=C(c4c[nH]c5ccccc45)C(=O)NC3=O)c3ccccc3n2)CC1 [sotrastaurin]
Method in brief: as §1

[13] = compound: CN1CC[C@H](c2c(O)cc(O)c3c(=O)cc(-c4ccccc4Cl)oc23)[C@H](O)C1 [alvocidib]
Method in brief: as §1

[14] = compound: CN1CCc2c(c3ccccc3n2Cc2ccc(C(=O)NO)cc2)C1 [Tubastatin A]
Method in brief: as §1

[15] = compound: CNC(=O)C1=CC=CC=C1NC2=NC(=NC=C2Cl)NC3=C(C=C(C=C3)N4CCOCC4)OC
Method in brief: as §1

[16] = compound: CNC(=O)c1ccc(Nc2ncc(C(F)(F)F)c(NCc3nccnc3N(C)S(C)(=O)=O)n2)cc1 [defactinib]
Method in brief: as §1

[17] = compound: CNCc1ccc(-c2[nH]c3cc(F)cc4c3c2CCNC4=O)cc1 [rucaparib]
Method in brief: as §1

[18] = compound: CNc1nc(-c2ccc3c(N)n[nH]c3c2)cc(N2C[C@@H](C(=O)NC3CCCCC3)CC[C@H]2C)n1
Method in brief: as §1

[19] = compound: COC(=O)N[C@@H](C)CNc1nccc(-c2cn(C(C)C)nc2-c2cc(Cl)cc(NS(C)(=O)=O)c2F)n1 [encorafenib]
Method in brief: as §1

[20] = compound: COC(=O)[C@H](CCSC)NC(=O)C1=C(C=C(C=C1)NC[C@H](CS)N)C2=CC=CC=C2
Method in brief: as §1

UniProt Q9NXF7, sequence (Q9NXF7 whole entry, looked up): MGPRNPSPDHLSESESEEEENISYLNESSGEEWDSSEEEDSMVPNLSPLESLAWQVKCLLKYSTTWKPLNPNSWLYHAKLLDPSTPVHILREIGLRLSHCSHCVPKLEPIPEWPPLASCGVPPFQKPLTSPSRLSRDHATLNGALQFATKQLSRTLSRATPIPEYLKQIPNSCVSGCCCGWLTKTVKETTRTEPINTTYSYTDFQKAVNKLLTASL
UniProt Q8N6R0, sequence (Q8N6R0 whole entry, looked up): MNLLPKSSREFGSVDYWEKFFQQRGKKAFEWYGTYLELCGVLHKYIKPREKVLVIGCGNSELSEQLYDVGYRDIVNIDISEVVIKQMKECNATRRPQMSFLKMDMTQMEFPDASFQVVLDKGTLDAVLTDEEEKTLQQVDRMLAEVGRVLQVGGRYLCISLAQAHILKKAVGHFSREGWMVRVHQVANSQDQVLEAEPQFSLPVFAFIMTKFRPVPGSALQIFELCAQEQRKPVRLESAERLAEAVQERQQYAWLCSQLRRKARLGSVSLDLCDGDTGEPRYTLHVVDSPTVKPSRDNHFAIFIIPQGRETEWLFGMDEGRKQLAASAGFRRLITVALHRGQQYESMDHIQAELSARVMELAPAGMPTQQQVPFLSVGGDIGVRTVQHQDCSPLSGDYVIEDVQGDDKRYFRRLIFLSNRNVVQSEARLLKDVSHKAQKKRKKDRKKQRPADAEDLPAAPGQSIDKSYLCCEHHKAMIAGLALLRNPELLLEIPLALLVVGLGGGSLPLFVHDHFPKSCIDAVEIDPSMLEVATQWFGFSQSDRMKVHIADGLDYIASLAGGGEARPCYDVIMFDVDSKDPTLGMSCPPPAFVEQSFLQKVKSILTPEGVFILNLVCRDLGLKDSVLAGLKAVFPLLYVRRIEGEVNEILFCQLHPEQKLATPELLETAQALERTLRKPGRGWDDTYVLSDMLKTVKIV
UniProt P60842, sequence (P60842 whole entry, looked up): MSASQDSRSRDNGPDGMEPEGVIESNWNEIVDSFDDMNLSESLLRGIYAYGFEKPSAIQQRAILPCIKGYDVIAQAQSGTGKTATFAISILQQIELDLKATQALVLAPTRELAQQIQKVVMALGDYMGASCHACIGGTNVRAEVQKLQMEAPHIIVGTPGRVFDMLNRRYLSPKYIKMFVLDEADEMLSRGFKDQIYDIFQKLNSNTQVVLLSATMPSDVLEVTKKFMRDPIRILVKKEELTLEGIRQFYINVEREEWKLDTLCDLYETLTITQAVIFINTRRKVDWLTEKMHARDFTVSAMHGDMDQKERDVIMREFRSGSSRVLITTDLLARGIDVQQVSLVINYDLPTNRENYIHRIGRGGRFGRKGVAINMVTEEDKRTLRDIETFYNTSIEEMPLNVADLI
UniProt Q8IX18, sequence (Q8IX18 whole entry, looked up): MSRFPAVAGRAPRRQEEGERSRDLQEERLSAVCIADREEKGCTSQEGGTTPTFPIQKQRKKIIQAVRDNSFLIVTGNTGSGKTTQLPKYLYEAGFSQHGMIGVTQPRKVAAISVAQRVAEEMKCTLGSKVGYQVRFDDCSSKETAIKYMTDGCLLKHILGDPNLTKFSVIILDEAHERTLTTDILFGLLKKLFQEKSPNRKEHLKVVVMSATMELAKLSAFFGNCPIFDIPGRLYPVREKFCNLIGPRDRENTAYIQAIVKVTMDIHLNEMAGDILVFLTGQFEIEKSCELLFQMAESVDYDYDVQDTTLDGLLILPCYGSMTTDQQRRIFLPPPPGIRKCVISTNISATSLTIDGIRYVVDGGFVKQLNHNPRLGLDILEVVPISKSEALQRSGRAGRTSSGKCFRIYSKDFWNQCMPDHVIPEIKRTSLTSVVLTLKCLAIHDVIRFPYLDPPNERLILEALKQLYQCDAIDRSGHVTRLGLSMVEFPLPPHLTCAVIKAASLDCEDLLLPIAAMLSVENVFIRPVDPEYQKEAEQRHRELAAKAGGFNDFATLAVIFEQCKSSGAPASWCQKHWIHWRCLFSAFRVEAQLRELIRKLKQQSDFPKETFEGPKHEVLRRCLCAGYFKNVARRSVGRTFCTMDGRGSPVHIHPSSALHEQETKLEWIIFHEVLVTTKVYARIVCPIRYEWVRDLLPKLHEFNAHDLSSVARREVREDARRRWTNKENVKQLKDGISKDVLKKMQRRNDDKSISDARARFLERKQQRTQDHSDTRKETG
UniProt Q03468, sequence (Q03468 whole entry, looked up): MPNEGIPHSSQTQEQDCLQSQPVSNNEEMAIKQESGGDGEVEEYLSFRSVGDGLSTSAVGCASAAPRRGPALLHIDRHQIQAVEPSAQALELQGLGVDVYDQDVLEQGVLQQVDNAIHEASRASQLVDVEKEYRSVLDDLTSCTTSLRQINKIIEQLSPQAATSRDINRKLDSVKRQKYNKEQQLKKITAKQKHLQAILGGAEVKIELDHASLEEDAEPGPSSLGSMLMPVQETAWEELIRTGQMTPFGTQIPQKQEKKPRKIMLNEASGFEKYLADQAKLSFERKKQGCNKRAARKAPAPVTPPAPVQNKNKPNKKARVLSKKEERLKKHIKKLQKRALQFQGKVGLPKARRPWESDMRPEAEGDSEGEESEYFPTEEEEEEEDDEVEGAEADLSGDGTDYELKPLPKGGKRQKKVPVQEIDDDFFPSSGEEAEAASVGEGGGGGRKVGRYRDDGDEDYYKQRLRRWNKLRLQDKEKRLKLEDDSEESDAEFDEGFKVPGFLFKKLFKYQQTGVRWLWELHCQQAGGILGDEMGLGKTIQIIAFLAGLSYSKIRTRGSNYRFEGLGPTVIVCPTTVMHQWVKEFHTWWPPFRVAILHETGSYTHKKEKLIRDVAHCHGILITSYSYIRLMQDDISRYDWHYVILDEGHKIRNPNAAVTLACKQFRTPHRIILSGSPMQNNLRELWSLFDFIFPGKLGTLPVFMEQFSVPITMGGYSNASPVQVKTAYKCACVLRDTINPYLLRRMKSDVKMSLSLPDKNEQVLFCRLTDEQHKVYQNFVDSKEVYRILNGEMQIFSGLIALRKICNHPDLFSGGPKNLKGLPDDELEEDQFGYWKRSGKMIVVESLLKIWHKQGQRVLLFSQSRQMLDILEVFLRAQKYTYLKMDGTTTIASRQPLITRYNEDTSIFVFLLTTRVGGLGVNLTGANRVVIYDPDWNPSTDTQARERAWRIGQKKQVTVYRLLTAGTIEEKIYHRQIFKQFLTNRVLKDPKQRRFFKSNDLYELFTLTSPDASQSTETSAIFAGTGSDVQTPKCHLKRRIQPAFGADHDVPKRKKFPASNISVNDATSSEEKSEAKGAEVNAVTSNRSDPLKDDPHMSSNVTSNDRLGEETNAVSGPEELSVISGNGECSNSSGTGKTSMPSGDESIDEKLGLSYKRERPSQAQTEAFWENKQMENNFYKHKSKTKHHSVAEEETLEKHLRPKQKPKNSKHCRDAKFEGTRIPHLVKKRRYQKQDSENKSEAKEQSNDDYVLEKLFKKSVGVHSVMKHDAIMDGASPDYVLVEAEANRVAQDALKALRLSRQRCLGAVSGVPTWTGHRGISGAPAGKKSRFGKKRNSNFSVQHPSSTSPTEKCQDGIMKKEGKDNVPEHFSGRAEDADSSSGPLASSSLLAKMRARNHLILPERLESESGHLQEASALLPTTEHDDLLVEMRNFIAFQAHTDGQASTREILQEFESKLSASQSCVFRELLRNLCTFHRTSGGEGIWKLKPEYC
UniProt Q15392, sequence (Q15392 whole entry, looked up): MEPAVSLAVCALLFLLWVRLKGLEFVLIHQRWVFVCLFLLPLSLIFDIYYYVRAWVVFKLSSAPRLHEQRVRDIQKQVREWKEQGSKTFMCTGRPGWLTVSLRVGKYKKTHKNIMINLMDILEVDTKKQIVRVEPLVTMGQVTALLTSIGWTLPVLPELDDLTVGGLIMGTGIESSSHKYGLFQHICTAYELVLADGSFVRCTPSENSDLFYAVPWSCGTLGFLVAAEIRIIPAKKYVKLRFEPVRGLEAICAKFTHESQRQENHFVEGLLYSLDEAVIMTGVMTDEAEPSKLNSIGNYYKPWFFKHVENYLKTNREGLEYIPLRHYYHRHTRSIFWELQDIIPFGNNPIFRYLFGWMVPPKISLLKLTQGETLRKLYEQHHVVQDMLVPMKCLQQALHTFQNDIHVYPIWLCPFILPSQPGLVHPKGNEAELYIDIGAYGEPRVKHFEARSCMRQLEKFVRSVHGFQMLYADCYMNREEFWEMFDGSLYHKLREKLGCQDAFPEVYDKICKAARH
UniProt Q9BU89, sequence (Q9BU89 whole entry, looked up): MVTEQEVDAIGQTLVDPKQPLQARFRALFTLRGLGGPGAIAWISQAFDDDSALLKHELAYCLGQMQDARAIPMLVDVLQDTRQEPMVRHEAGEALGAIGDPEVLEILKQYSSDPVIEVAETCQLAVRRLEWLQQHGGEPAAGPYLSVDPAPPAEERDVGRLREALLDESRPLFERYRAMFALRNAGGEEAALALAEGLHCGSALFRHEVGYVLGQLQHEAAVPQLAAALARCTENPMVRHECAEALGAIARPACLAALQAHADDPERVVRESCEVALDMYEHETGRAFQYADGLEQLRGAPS
UniProt Q96KC8, sequence (Q96KC8 whole entry, looked up): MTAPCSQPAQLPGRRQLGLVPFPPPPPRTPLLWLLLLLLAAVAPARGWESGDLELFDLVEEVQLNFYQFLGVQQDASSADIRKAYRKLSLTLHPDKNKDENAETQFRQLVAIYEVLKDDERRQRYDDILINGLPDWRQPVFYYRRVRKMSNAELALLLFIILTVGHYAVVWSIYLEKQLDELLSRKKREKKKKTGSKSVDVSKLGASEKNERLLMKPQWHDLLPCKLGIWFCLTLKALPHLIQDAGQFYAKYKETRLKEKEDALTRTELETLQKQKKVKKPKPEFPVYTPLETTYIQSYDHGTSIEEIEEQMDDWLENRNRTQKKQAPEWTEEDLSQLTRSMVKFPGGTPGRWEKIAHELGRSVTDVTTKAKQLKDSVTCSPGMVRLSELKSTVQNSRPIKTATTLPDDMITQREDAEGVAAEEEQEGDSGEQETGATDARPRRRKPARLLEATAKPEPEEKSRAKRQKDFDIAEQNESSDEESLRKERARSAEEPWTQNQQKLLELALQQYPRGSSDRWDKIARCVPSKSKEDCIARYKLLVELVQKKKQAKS

Row | Target | log2 fold change [1] | log2 fold change [2] | log2 fold change [3] | log2 fold change [4] | log2 fold change [5] | log2 fold change [6] | log2 fold change [7] | log2 fold change [8] | log2 fold change [9] | log2 fold change [10] | log2 fold change [11] | log2 fold change [12] | log2 fold change [13] | log2 fold change [14] | log2 fold change [15] | log2 fold change [16] | log2 fold change [17] | log2 fold change [18] | log2 fold change [19] | log2 fold change [20]
1 | DNAJC1 (UniProt Q96KC8) | -0.097 | -0.185 | 0.024 | 0.037 | 0.008 | 0.014 | 0.002 | 0.014 | -0.01 | -0.144 | -0.02 | -0.028 | -0.012 | 0.018 | 0.046 | 0.004 | 0.03 | -0.011 | 0.003 | 0.005
2 | DHX40 (UniProt Q8IX18) | -0.006 | -0.236 | 0.188 | -0.037 | -0.074 | -0.013 | 0.026 | 0.166 | -0.076 | -0.029 | 0.069 | -0.025 | -0.052 | 0.053 | -0.043 | -0.163 | 0.087 | 0.013 | 0.068 | -0.039
3 | ERCC2 (UniProt P18074) | -0.015 | -0.258 | 0.043 | 0.326 (active) | 0.003 | -0.076 | -0.019 | 0.007 | 0.013 | -0.153 | -0.016 | -0.035 | -0.062 | 0.051 | -0.01 | -0.094 | -0.013 | -0.027 | 0.177 | -0.005
4 | EIF4A1 (UniProt P60842) | -0.106 | -0.273 (active) | 0.079 | 0.001 | 0.001 | -0.052 | 0.047 | 0.06 | -0.046 | -0.126 | -0.029 | -0.138 | -0.088 | 0.049 | -0.03 | -0.116 | 0 | 0.012 | 0.071 | -0.05
5 | FAF2 (UniProt Q96CS3) | -0.095 | -0.322 (active) | 0.002 | -0.046 | 0.006 | 0.018 | 0.037 | 0.029 | 0.016 | -0.069 | -0.084 | -0.048 | -0.053 | -0.008 | 0.021 | -0.011 | 0.015 | 0.021 | 0.036 | 0
6 | DCAF16 (UniProt Q9NXF7) | -0.164 | -0.532 (active) | 0.06 | 0.032 | -0.026 | -0.205 | 0.073 | 0.055 | -0.052 | 0.03 | -0.052 | -0.036 | -0.082 | -0.006 | 0.084 | -0.054 | 0.033 | -0.05 | 0.004 | -0.041
7 | EEF1AKNMT (UniProt Q8N6R0) | -0.082 | -0.564 (active) | 0.111 | 0.012 | -0.038 | 0.134 | 0.092 | 0.022 | 0.075 | -0.095 | -0.063 | -0.174 | -0.039 | -0.004 | 0.063 | -0.068 | 0.115 | 0.059 | 0.095 | -0.182
8 | EXOC6 (UniProt Q8TAG9) | -0.224 | -0.443 (active) | 0.102 | -0.06 | -0.051 | 0.014 | 0.033 | 0.009 | 0.06 | -0.23 | -0.02 | -0.153 | -0.151 | 0.042 | 0.075 | -0.061 | 0.025 | -0.015 | 0.013 | 0.009
9 | DEGS1 (UniProt O15121) | 0.061 | -0.02 | 0.012 | -0.037 | -0.028 | -0.168 | 0.068 | -0.041 | -0.1 | 0.019 | 0.088 | -0.022 | 0.036 | -0.521 (active) | 0.046 | -0.18 | 0.002 | 0.029 | 0.002 | 0.106
10 | EFL1 (UniProt Q7Z2Z2) | -0.024 | -0.245 (active) | 0.014 | 0.008 | -0.008 | -0.006 | 0.025 | 0.019 | -0.037 | -0.091 | -0.036 | -0.004 | -0.038 | -0.007 | -0.014 | -0.022 | 0.015 | 0.019 | 0.033 | -0.014
11 | DHCR24 (UniProt Q15392) | 0.769 | 1.21 (active) | 0.104 | -0.056 | -0.1 | 0.06 | 0.236 | 0 | -0.094 | 0.525 | 0.761 | 0.567 | 0.002 | 0.338 | -0.094 | -0.017 | 0.561 | 0.117 | 0.001 | 0.01
12 | DYNC1LI2 (UniProt O43237) | 0.324 | -0.021 | -0.181 | -0.072 | -0.085 | -0.041 | 0.024 | 0.052 | -0.007 | 0.101 | -0.001 | -0.079 | 0.258 | 0.033 | 0.028 | -0.039 | 0.42 | 0.003 | 0.212 | 0.016
13 | DOHH (UniProt Q9BU89) | -0.035 | -0.027 | 0.031 | -0.197 | 0.064 | -0.1 | 0.145 | 0.471 (active) | 0.025 | 0.164 | -0.035 | 0.196 | 0.147 | -0.121 | -0.076 | -0.152 | -0.002 | -0.064 | -0.074 | 0.037
14 | ERCC6 (UniProt Q03468) | 0.072 | -0.135 | -0.06 | 0.015 | 0.074 | -0.091 | 0.004 | -0.221 | -0.009 | 0.08 | -0.006 | 0.169 | -0.04 | -0.093 | 0.126 | 0.016 | 0 | -0.085 | -0.088 | 0.055
15 | F5 (UniProt P12259) | -0.06 | 0.105 | -0.018 | -0.125 | 0.163 | -0.048 | -0.09 | -0.054 | 0.141 | -0.009 | -0.003 | 0.139 | 0.134 | -0.076 | 0.133 | 0.081 | -0.079 | -0.068 | 0.037 | 0.039
16 | EXOC8 (UniProt Q8IYI6) | -0.212 | -0.367 (active) | 0.045 | -0.004 | -0.088 | 0.003 | 0.073 | 0.05 | 0.009 | -0.295 (active) | -0.015 | -0.196 | -0.031 | -0.012 | 0.056 | -0.069 | 0.016 | 0.112 | 0.094 | -0.047
